Molecules are shown by their SMILES. For some of these results: Results with a measured potency or affinity are listed apart.

Common to all, as to set-up: scale not given: direction of the effect not stated beside the values
The target of assay [1] is Protein translocase subunit SecA (Escherichia coli (strain K12)) (UniProt P10408). As to the kind of experiment: Assay to Identify E. coli SecA ATPase Inhibitors. The class given is functional. The following applies: 30 µM.
The target of assay [2] is T1, Ubiquitin-activating enzyme e1, putative (Leishmania donovani (strain BPK282A1)) (UniProt E9BSI1).
T1 sequence (whole entry): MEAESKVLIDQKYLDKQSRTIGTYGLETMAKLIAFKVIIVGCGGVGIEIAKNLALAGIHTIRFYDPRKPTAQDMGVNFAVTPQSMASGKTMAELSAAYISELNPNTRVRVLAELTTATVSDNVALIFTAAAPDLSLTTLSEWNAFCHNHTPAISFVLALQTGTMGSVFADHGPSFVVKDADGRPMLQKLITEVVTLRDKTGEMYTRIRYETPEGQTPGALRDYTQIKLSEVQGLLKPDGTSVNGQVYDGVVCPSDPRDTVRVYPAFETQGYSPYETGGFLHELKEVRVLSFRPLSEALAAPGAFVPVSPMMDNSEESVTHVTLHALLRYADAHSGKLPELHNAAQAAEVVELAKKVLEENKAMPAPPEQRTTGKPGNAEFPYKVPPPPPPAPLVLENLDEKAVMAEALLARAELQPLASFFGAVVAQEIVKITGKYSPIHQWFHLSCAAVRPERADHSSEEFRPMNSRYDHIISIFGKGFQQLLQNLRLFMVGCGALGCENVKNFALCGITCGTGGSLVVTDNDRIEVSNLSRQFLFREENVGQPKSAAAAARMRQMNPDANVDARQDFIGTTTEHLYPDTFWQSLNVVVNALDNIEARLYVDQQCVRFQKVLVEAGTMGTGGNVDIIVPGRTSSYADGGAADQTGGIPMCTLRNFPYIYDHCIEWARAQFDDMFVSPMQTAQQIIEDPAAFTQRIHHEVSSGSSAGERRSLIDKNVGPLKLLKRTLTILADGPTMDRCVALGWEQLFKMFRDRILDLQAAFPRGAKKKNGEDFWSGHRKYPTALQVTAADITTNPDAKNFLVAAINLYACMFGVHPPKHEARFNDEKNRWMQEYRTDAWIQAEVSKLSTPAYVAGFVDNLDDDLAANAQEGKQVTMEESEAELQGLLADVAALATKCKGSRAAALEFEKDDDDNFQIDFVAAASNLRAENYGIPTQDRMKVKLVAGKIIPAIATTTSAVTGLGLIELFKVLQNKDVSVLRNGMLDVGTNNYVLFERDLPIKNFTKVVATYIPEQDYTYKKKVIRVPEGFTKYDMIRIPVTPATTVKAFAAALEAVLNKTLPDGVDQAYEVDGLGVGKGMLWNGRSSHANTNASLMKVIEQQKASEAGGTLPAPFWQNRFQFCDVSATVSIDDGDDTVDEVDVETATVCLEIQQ
The assay can be described thus: Leishmania donovani Ubiquitin Activating Enzyme (LdE1). The class given is functional. Particulars: 30 µM.

Assay [3] deals with AMP-activated protein kinase, AMPK (Homo sapiens) (UniProt P54646+O43741+P54619+Q9UGJ0+Q9Y478+Q13131+Q9UGI9). The assay can be described thus: AMP-dependent Kinase enzyme assay. An in vitro enzyme assay that detects ADP turnover that is directly proportional to AMPK activity. This uses naive AMPK that is activated during the assay with MK-8722. The class given is functional. The following applies: 30 µM.

Assay [4] deals with Sialic acid-binding Ig-like lectin 9 (Homo sapiens) (UniProt Q9Y336). The assay can be described thus: Hs-Siglec9 ALPHAscreen SOP 20170721. Particulars: 10 µM.
In a further assay the test system is Trypanosoma cruzi. The assay can be described thus: Trypanosoma cruzi phosphomannomutase and mannose-1-phosphate guanylyltransferase assay. The class given is functional. Particulars: 10 µM.
The target in assay [5] is T2, Arginase-2, mitochondrial (Homo sapiens) (UniProt P78540).
T2 sequence (whole entry): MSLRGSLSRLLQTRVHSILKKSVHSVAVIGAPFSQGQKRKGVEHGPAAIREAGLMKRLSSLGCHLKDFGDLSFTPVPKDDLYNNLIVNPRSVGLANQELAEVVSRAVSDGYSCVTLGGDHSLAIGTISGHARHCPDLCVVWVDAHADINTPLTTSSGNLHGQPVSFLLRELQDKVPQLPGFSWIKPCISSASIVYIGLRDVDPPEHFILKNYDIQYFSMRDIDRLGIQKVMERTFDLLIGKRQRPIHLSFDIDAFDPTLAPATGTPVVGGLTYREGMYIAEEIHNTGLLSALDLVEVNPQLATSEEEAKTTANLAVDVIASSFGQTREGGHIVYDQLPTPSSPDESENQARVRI
As to the kind of experiment: in vitro enzyme assay to detect the production of urea directly proportional to the activity of Arginase II. Note: in the data most compounds retested in dose-response had high values. The class given is functional. The following applies: 33.3 µM.

In assay [6] the target is T3, Proteasome subunit beta (Trypanosoma cruzi) (UniProt O96673).
T3 sequence (whole entry): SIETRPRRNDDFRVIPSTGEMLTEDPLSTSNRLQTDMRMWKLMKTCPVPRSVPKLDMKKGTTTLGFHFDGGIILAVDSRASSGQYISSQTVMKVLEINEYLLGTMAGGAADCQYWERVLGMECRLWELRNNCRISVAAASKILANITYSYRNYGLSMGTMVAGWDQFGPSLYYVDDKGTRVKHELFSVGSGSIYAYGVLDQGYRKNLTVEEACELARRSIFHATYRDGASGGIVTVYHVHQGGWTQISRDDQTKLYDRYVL
The assay can be described thus: Trypanosoma cruzi proteasome chymotrypsin-like activity (TcProtChymo) assay. Note: in the data most compounds retested in dose-response had high values. The class given is functional. Particulars: 9.37 µM.

The species entered for another assay is Homo sapiens. As to the kind of experiment: To identify inhibition of the IFN signalling (Jak-Stat) pathway via expression of an eGFP reporter gene under the control of an IFN-stimulated response element (ISRE) containing MxA promoter. The class given is functional. The following applies: 30 µM.
In assay [7] the target is T4, Tyrosyl-tRNA synthetase, putative (Trypanosoma cruzi (strain CL Brener)) (UniProt Q4DSP6).
T4 sequence (whole entry): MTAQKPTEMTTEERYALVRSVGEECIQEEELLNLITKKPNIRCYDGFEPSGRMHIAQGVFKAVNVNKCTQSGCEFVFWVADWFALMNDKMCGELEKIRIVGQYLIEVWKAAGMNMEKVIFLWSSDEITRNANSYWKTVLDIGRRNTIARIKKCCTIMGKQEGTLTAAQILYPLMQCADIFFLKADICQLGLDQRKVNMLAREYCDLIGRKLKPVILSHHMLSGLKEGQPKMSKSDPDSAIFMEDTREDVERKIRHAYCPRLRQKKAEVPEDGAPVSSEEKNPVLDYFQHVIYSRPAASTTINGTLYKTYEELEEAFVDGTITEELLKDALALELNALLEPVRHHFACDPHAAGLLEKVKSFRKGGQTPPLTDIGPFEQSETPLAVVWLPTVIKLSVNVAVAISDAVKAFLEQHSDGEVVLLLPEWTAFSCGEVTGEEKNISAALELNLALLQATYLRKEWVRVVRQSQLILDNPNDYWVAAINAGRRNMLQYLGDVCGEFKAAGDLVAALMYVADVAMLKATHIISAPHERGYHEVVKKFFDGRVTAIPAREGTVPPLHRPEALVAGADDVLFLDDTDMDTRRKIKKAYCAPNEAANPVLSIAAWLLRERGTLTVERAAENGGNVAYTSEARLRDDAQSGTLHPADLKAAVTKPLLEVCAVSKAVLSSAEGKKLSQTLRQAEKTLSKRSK
The assay can be described thus: Trypanosoma cruzi tyrosyl tRNA synthetase (TcYRS) _High Tyrosine SOP. Note: in the data most compounds retested in dose-response had high values. The class given is functional. The following applies: 30 µM.

Assay [8] addresses T4, Tyrosyl-tRNA synthetase, putative (Trypanosoma cruzi (strain CL Brener)). As to the kind of experiment: Trypanosoma cruzi tyrosyl tRNA synthetase (TcYRS) SOP. The class given is functional. The following applies: 30 µM.
The target of assay [9] is Chromo domain-containing protein 1 (Saccharomyces cerevisiae (strain ATCC 204508 / S288c) (Baker's yeast)) (UniProt P32657). As to the kind of experiment: ScCHD-1 Enzyme Inhibition Assay. Note: in the data most compounds retested in dose-response had high values. The class given is functional. The following applies: 30 µM.
Sequence of Chromo domain-containing protein 1 (Saccharomyces cerevisiae (strain ATCC 204508 / S288c) (Baker's yeast)) (P32657 whole entry, the tested form may be a part): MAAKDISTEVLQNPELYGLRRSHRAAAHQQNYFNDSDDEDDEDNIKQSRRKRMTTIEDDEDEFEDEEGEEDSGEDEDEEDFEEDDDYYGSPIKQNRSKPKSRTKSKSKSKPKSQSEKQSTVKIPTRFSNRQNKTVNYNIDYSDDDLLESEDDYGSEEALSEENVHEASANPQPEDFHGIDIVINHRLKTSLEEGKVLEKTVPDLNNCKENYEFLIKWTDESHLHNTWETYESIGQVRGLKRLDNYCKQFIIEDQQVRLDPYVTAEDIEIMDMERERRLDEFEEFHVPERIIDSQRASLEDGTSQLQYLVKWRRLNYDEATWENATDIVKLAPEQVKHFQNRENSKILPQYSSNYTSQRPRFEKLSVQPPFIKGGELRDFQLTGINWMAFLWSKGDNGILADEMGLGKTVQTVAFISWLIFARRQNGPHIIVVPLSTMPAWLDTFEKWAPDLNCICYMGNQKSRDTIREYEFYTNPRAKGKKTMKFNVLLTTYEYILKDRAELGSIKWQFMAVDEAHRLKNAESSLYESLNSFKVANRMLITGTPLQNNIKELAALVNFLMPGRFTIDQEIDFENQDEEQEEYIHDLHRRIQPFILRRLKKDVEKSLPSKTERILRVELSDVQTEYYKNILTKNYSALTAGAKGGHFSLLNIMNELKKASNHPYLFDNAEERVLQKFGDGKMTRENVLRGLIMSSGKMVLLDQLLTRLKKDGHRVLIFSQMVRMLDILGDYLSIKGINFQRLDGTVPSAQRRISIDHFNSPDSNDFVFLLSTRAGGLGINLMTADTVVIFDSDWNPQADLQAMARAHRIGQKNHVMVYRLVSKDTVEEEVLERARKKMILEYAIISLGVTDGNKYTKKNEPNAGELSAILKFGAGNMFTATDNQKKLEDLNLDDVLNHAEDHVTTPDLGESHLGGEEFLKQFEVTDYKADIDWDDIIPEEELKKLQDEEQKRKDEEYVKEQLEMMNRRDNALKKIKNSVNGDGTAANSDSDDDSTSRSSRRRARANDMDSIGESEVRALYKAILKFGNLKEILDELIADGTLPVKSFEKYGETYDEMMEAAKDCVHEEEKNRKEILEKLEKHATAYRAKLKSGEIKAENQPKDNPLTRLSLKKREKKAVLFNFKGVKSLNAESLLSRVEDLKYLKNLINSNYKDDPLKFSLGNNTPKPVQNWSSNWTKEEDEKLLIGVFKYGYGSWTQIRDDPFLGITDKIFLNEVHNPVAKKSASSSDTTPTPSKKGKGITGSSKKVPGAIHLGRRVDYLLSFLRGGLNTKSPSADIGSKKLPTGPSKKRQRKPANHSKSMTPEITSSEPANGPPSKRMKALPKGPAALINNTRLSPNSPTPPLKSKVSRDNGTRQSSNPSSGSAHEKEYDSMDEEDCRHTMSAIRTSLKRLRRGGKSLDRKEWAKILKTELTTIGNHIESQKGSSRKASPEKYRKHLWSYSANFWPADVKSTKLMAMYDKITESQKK

Sequence of Protein translocase subunit SecA (Escherichia coli (strain K12)) (P10408 whole entry): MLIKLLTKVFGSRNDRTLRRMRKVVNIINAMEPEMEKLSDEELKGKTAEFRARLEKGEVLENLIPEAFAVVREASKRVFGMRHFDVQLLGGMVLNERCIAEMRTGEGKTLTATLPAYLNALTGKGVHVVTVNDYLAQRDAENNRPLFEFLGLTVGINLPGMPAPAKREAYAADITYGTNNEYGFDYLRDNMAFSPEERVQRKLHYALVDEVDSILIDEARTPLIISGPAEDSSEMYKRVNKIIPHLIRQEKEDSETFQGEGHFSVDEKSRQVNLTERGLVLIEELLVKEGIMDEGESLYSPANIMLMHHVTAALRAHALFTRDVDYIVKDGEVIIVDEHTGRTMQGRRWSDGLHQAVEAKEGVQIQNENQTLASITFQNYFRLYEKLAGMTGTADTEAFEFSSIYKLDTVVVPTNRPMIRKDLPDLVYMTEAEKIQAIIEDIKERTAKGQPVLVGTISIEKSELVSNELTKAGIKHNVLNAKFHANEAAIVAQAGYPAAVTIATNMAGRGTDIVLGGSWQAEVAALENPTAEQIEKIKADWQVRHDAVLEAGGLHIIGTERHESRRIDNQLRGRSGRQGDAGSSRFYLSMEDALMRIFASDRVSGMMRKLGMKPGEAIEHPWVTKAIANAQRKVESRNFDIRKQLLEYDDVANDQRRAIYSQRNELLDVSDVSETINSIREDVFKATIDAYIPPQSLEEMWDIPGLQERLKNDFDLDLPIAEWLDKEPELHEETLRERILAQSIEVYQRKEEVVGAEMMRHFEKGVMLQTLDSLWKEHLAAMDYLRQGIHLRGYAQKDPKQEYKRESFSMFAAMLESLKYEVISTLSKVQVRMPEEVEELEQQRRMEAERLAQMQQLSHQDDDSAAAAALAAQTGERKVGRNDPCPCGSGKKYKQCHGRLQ
Sequence of Sialic acid-binding Ig-like lectin 9 (Homo sapiens) (Q9Y336 whole entry): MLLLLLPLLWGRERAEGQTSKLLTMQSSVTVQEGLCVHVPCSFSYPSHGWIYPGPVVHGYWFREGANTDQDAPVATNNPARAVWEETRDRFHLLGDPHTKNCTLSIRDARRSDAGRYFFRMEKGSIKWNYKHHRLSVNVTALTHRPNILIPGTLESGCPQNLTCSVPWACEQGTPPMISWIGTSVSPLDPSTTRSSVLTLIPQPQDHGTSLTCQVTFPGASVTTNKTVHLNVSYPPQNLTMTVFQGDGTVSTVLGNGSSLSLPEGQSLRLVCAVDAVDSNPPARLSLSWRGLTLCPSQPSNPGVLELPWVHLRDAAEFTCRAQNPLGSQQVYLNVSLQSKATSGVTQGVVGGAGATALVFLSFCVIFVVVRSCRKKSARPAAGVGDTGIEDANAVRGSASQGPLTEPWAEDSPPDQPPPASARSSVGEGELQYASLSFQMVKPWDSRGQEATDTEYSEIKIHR

In the case of `Cc1cc(-c2cnc(N3CCNC(=O)C3)nc2-c2cccnc2C)on1`, the Percent Effect in assay [1] is -2.87%; in assay [2], 8%; in [3], 5.98%; in [4], 8.08%; in the assay with Trypanosoma cruzi it was 1.97%; in assay [5], -2.1%. Further, the Percent Effect in assay [6] was 7.49%; in the assay filed under Homo sapiens, 1.83%; in [7], 5.32%; in [8], 11.5%; in assay [9], -10.5%.

Regarding `NC(=O)COc1cccc(C(=O)Nc2cnc3n2CCCC3)c1`, the Percent Effect is -4.34% in assay [1]; 6.94% in assay [2]; -7.99% in assay [3]; 1.81% in [4]; -1.26% in the assay with Trypanosoma cruzi; 6.18% in assay [5]. Further, the Percent Effect was 10.7% in assay [6]; -0.649% in the assay filed under Homo sapiens; 8.42% in assay [7]; 15.4% in assay [8]; -3.57% in assay [9].

On to `Cc1noc2ncc(C(=O)NCC3CCN(C(C)C)C3)cc12` (stereo not drawn), for which the Percent Effect in assay [1] was -2.65%; in assay [2] it was 2.63%; in assay [3], 2.21%; in [4] it was 2.67%; with Trypanosoma cruzi, -6.58%; in [5], 4.21%. Further, the Percent Effect was 4.34% in assay [6]; 4.5% in the assay filed under Homo sapiens; -0.49% in assay [7]; 4.88% in [8]; 3.24% in assay [9].

For `Cc1nc(CN2CCC(N(C)Cc3noc(C(C)C)n3)C2)cs1` (stereo not drawn), the Percent Effect is 1.43% in [1]; -24.7% in assay [2]; -8.83% in assay [3]; 5.3% in assay [4]; -5.68% in the assay on Trypanosoma cruzi; -4.54% in assay [5]. Moreover, the Percent Effect in assay [6] is 19%; in the assay filed under Homo sapiens, 26%; in assay [7], 4.3%; in assay [8], 2.5%; in [9], -4.7%.

Take `CC(C)Sc1ncccc1C(=O)NCc1ccc(CS(C)(=O)=O)cc1`: the Percent Effect was -4.04% in [1]; 13.9% in assay [2]; 0.323% in [3]; -3.32% in assay [4]; -1.74% with Trypanosoma cruzi; 4.09% in assay [5]. Besides, the Percent Effect was 18% in assay [6]; 18.1% in the assay listed under Homo sapiens; 4.17% in [7]; 5.06% in assay [8]; -15.6% in [9].

On to `CN(C)C(=O)N1C[C@@H]2CCCO[C@@H]2[C@H](N(C)Cc2ccco2)C1`, for which the Percent Effect in assay [1] was -3.04%; in assay [2] it was 13.7%; in assay [3], 2.03%; in [4], 7.85%; with Trypanosoma cruzi, 6.55%; in assay [5], -5.99%. For the same compound, the Percent Effect in [6] is 8.99%; in the assay filed under Homo sapiens, -3.94%; in assay [7], 4.17%; in [8], 13.6%; in [9] it was -11.2%.

Take `COCCC(=O)N1CCC2(CN(Cc3ccc(OC)c(F)c3)C2)C1`: the Percent Effect in assay [1] was 1.99%; in assay [2] it was 13.7%; in [3], -3.76%; in assay [4], 8.62%; in the assay on Trypanosoma cruzi, 5.16%; in assay [5], 0.399%. For the same compound, the Percent Effect is 6.42% in assay [6]; -17.9% in the assay listed under Homo sapiens; 6.25% in assay [7]; 18.5% in assay [8]; -0.472% in assay [9].

As to `CC(Cn1ccnc1)NC(=O)C1(c2ccc3c(c2)OCCO3)CCCC1` (stereo not drawn), the Percent Effect in assay [1] is -1.6%; in assay [2] it was 20.2%; in assay [3], -9.88%; in [4], -5.21%; in the assay with Trypanosoma cruzi, 1.79%; in assay [5], -2.66%. Besides, the Percent Effect in [6] is 15.2%; in the assay filed under Homo sapiens, 10.3%; in assay [7], 6.4%; in assay [8], 24.1%; in assay [9] it was -7.42%.

The values are drawn from ChEMBL document CHEMBL3988442, “University of Dundee, Small-Polar-MMV Screening Library” (2021).
